Compound activity as filed in PubChem BioAssay.
HTT ATP protect: protects HTT-Q103 PC12 cells, measured by ATP. AID 1471. hit rate 0.14% among 230,000. PC12 HTT-Q103 induced, cytoprotection, ATP luminescence, 40 h. Potency, µM (doses to about 56.4 µM), for the others: cytoprotection (ATP increase), hits mostly activators; active = well fitted curve in the direction sought with a large enough effect; inconclusive = small, poorly fitted or top-dose-only effect, or another doubt; inactive = no such curve, though single readings can be large; an effect the other way counts as inactive or inconclusive; note: potency is the fitted concentration of half-maximal effect; % of control where 0% means no effect; nearly all actives have a fitted effect of over 45% in size
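ATP quantification (ATPlite) reports survival of PC12 cells in which tebufenozide, 100 nM final, switches on Htt exon 1 with 103 glutamines linked to GFP; compounds are titrated.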
HPGD block: HPGD (human) dehydrogenase inhibition; hit rate 4.3% among 150,000; Potency, µM, without a hit: at the highest dose activity change, negative = inhibition, usual class: inhibitors; purified HPGD, NADH fluorescence kinetic, PGE2 substrate; note: potency is the fitted concentration of half-maximal effect; % is set by controls: 0 for no effect and ±100 for the full control effect
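NADH formation kinetics: reaction with 30 uM PGE2 and 1 mM NAD+ (final), 20 nM enzyme, Tris-HCl pH 8 with Tween 20, after 15 min compound preincubation at room temperature. Fluorescence change, last versus first of five reads.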
KDM4E inh: inhibitors of human JMJD2E histone demethylase. B2RXH2. JMJD2E catalytic domain, FDH-coupled NADH fluorescence (FDH is formaldehyde dehydrogenase). Potency, µM (titrated, usually from 57.1 µM), for inactives: at the top dose activity change, negative = inhibition, actives largely listed as inhibitors. hit rate 1.6% among 230,000. AID 2147;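 note: potency is the fitted concentration of half-maximal effect; 0% = wells with enzyme and -100% = buffer wells without enzyme; nearly all actives have a fitted effect of over 50% in size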
Target sequence (B2RXH2 1-337 limits assumed): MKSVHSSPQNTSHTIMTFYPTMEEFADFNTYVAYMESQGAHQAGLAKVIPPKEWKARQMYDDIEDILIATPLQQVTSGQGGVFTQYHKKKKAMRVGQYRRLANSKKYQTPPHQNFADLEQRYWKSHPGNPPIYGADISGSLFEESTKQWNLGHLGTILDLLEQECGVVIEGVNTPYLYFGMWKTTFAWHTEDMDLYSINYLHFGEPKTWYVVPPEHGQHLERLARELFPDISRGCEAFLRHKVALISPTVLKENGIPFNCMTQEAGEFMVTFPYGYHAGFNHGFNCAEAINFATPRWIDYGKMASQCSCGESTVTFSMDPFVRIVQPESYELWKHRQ
CBFb-RUNX1 inh: inhibitors of human CBF-beta and RUNX1 interaction | AlphaScreen CBFb-His/RUNX1-biotin binding, biochemical | 230,000 tested, under 10 active | Q01196+Q13951 | Potency, µM (titrated, usually from 59.8 µM), inactives show at the highest dose activity, negative = inhibition, most hits filed as inhibitors; active = well fitted curve in the direction sought with a large enough effect; inconclusive = small, poorly fitted or top-dose-only effect, or another doubt; inactive = no such curve, though single readings can be large; an effect the other way counts as inactive or inconclusive; note: % of control where 0% means no effect
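AlphaScreen proximity signal reports loss of binding between His-tagged CBF-beta and biotin-labelled RUNX1, each at 30 nM. Proteins are pre-associated for 20 minutes, compounds added for 15 minutes, then beads for 90 minutes, all at ambient temperature.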
ALDH1A1 block: ALDH1A1 (human) enzyme inhibition. P00352. Purified ALDH1A1, NADH fluorescence, propionaldehyde substrate. Potency, µM (top dose mostly 75.3 µM), for inactives: at the top dose activity, negative = inhibition, usual class: inhibitors. hit rate 7.3% among 220,000;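 note: potency is the fitted concentration of half-maximal effect; plate controls were no enzyme wells and a reference inhibitor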
HTT aggregate: inhibitors of mutant huntingtin aggregate formation in PC12 cells; PC12 HttQ103-GFP aggregates, Acumen cytometry, 40 h; Potency, µM (top dose mostly 46.1 µM), without a hit: top-dose activity change, negative = inhibition, usual class: inhibitors; hit rate 1.1% among 220,000; AID 1688; active = well fitted curve in the direction sought with a large enough effect; inconclusive = small, poorly fitted or top-dose-only effect, or another doubt; inactive = no such curve, though single readings can be large; an effect the other way counts as inactive or inconclusive; note: potency is the fitted concentration of half-maximal effect; % is set by controls: 0 for no effect and ±100 for the full control effect; nearly all actives have a fitted effect of over 60% in size
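Using laser scanning cytometry, GFP-positive aggregates were counted after lysis of PC12 cells induced with 100 nM tebufenozide to express HTT exon 1 Q103–GFP. Compounds were tested in titration.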
Starred values were filed as active, the others as inactive; ? = inconclusive; · = no result shown; [ ] = another dose, or the depositor's remark. Hits are enriched below; roughly 9.8% of the tested compounds scored in any of these assays. Unless noted, calls come from the whole dose curve; as a rule, active = well fitted inhibition curve with a large enough effect (not every such curve was filed as active); inconclusive = small, poorly fitted or top-dose-only effect, or another doubt; inactive = no such curve, though single readings can be large or run the other way.

SMILES	HTT ATP protect	HPGD block	KDM4E inh	CBFb-RUNX1 inh	ALDH1A1 block	HTT aggregate
COc1ccc(/C=N/N=C2/SCC(=O)N2Cc2ccccc2)cc1	-5%[10 µM]	·	4%	2%	·	8%[9.22 µM]
COc1ccccc1-n1c(=S)sc2c(=O)n(Cc3ccco3)c(SC)nc21	6%[0.074 µM]	-28%	-3%	-22%	20µM*	21%
COc1cc(/C=N/NC(=O)c2cccc([N+](=O)[O-])c2)cc(OC)c1O	-33%	·	4%	1%	-5%	-3%
CCC1(c2ccc(Cl)cc2)NC(=S)N(c2ccc(C)c(C)c2)N1 (stereo not given)	15%[10 µM]	·	-8%	-6%	·	-1%[9.22 µM]
COc1ccc(N2CCN(Cc3cc(=O)oc4cc(-c5ccccc5)c(O)cc34)CC2)cc1	-34%	-22%	3%	8%	-13%	-17%
CC1CCCCC1NC(=O)c1ccc2c(c1)[nH]c(=O)n2C1CCCC1 (stereo not given)	-19%	-10%	8%	4%	14µM*	-4%
COc1ccc(NC2=C(C(C)=O)C(c3ccc4c(c3)OCO4)C(C(C)=O)C(C)(O)C2)cc1 (stereo not given)	-10%	-20%	-8%	-6%	?	-11%
CC1(C)CC(=O)C(N=Nc2cccc(S(=O)(=O)N3CCOCC3)c2)=C(O)C1	8%[10 µM]	·	-6%	2%	·	4%[9.22 µM]
CC1CN(c2ccc([N+](=O)[O-])c(NCCOc3ccccc3)c2)CCN1 (stereo not given)	6%[10 µM]	·	5%	-12%	-4%	5%[9.22 µM]
CCc1noc(C)c1C(=O)Nc1sc(C(=O)N(C)C)c(C)c1C(=O)OC	-18%	-9%	-3%	1%	-9%	-8%
O=c1c2ccccc2sc2c(CO)ccc(NCCN3CCCCC3)c12	-81%[10 µM]	-14%	·	·	12%[13.5 µM]	·
CCC(C(=O)O)C1OC(C(C)C(O)C(C)C(=O)C(CC)C2OC3(C=CC(O)C4(CCC(C)(C5CCC(O)(CC)C(C)O5)O4)O3)C(C)CC2C)C(C)CC1C (stereo not given)	-96%	·	·	·	·	1.8µM*
COC(=O)[C@H](CC(C)C)NC(=O)N1CCC(C)CC1	23%[10 µM]	·	3%	-2%	11%	17%[9.22 µM]
Cc1ccc(S(=O)(=O)c2cnc(-c3ccccc3)nc2N2CCN(C)CC2)cc1	-38%	·	-3%	-2%	2.2µM*	-9%
Cc1ccc(S(=O)(=O)n2nc(OC(=O)C3CCCCC3)cc2N)cc1	-20%	-13%	3%	0%	?	-13%
COc1ccc(CC(NC(C)=O)C(=O)NC2CCN(C(=O)NCc3ccccc3)CC2)cc1OC (stereo not given)	7%	-7%	14%	2%	1%	-20%
COCCCNC(=S)NNC(=O)c1ccc(S(=O)(=O)N2CCC(C)CC2)cc1	·	·	-14%	5%	-2%	·
O=C(c1cccc(S(=O)(=O)N2CCc3ccccc32)c1)N1CCN(c2ccccn2)CC1	-69%	·	-7%	-12%	13µM*	?
CCC/C=C(\CCC)C(NC(=O)c1ccccc1)c1ccccc1 (stereo not given)	4%	-11%	7%	17%	?	·
CCOC(=O)c1c(NC(=O)CS(=O)(=O)c2cn(CC)c3ccccc23)sc2c1CCCCC2	·	-10%	-8%	3%[2.36 µM]	10µM*	-2%
CCn1cc(C(=O)NCc2ccccn2)c(=O)c2cc(F)c(N3CCN(C)CC3)cc21	-3%	-19%	?	5%	?	-1%
CCCc1cc(NC(=O)CCl)n(-c2ccccc2)n1	23%[10 µM]	·	2%	1%	0.89µM*	-1%
Cc1ccc(S(=O)(=O)NCC(C)NS(=O)(=O)c2ccc(C)cc2)cc1 (stereo not given)	10%	-6%	10%	5%	0.4µM*	-1%
Cc1c(N/N=C(\C#N)C(=O)c2ccc(Cl)cc2)c(=O)n(-c2ccccc2)n1C	-34%[10 µM]	28µM*	6%	-30%	?	-1%
CC(=O)Oc1cc2cccc(OC(C)=O)c(=O)c2c(OC(C)=O)c1OC(C)=O	-57%	·	11µM*	·	4µM*	10%
CCN(CC)S(=O)(=O)c1ccc(OC)c(NC(=S)Nc2cccc(C)c2)c1	8%[10 µM]	-14%	-8%	10%	11µM*	-20%
Cc1ccc(/C=N/Nc2ccc3ccccc3n2)o1	-164%	·	?	-9%	?	13µM*
